B1: ENSMUSG00000042529.435|Kcnj12|146:150 (ssRNA)
RNA: GGGAGUUCUACAGUCCGACGAUCGCUUCGAUAUCCGCAUGCUAAGAGAGAGAGAGAGAGAGAGAGAGAGAGAGAGAGAGAGAGCUGCACAGGAUGAAGCAGCUGCCCUGAGCCCAUCUGGUGCUGUGCACCUGGUCCUUGUCCAGCCGAGGGCCUGGGGGCAGAAGAACACACCAUAGGGAGGCCCUUCAUACGGUGUCUGCCCUAUGUGAGGUCAUAGAAUGUUAAAUCUAUUUUAAACGGUGAAACUGGAGAAUUUUCAUGUUAUUUUCAAUAAUAGUGGUAUCUAAAGAUGUAGGCAACACUCUUGCGGUCGCACUAGUGUGGAAUUCUCGGGUGUCAAGG
B2: ENSMUSG00000035202.98|Lars2 (ssRNA)
RNA: GGGAGUUCUACAGUCCGACGAUCGCUUCGAUAUCCGCAUGCUAUCCUGCUCAGUACGAGAGGAACCGCAGCUAGCUUGUGUCUCCAGUGUCUUUUACCAUCACAGGCCCUGGCUCUGUGCUACCUCCCUAGAAUACCUGUGGUUCAUCACCUUCAGCUCACACUCCAUUCAGACAAUGCUCACUUAGGCCUACAAGCAAGGGAGAGGCUUAAGCACAAGGUCUUUAAGCUUGAUACUGUGCCUGGUCUCAAUGCCUAGAAAUUCCAACUUAACUGUCGCUAUCAUAAAGGAUUUUAAAUUUUUCUCUUGCGGUCGCACUAGUGUGGAAUUCUCGGGUGUCAAGG
B3: ENSMUSG00000090935.628|Synj2bp (ssRNA)
RNA: GGGAGUUCUACAGUCCGACGAUCGCUUCGAUAUCCGCAUGCUAGUCUUAAACUGAUUAGUAACACUAUGACUUACCCUGAGAUCUAAGUAUUGCUAUAAAGAGACUGAAGAGGAGAGAAUAAAGUAUUUUCCUAGGACUACAUAGUUGGUAAAAGAGAAUCAUGAUUUAAACUCUGGACUAUGGAUGGCAGUAUCAGUAAUAUUCCCUCAUAGCUAGCAGUCCUCAUGCAAGGUCUCUGAACAAAAGCAACGUAUCACCUGCAAAUGCUUGGGUUUCAUCCCAUUCUUAUGGAGUGAGAUGAGCUCUUGCGGUCGCACUAGUGUGGAAUUCUCGGGUGUCAAGG
B4: ENSMUSG00000061578.1408|Ksr2|69:73 (ssRNA)
RNA: GGGAGUUCUACAGUCCGACGAUCGCUUCGAUAUCCGCAUGCUACUCCACGGACCUCAGGCCCACUGUUUUCUCCAUGUCUGUCUGUACUGACUGUUGCAGAAUGAGCUGAUCAUACAUCUUGAUUCUCCAUUUUCCUUCUGGACCACAUGUCUCUUCCUUUUCCUUUUUAGAUCUGUCUUGCUCUCUGUCUCUCUCACUCAUUGCCAACAUGUUGCUGGGAAAGAAUAUUUGAUUUAGAUGCCAAUCAGGAAGGCAAGUAGGAUGGAUGGAUGAGUGAGUGGAUAGGUAGGUAUAUAAAUGGACUCUUGCGGUCGCACUAGUGUGGAAUUCUCGGGUGUCAAGG
B5: ENSMUSG00000031028.69|Tub|109:121;139:143 (ssRNA)
RNA: GGGAGUUCUACAGUCCGACGAUCGCUUCGAUAUCCGCAUGCUAUGGAGGUACAGAGGGAGAGGAAGCACAAGCCUGGCUGCUGUGGCUCAGCCAUCCACUCAGCCUACGAGUCAGAGACAGUGGGUGUCCCGGGAAGCAGGGGUACAGUGACACACACACAUACUACAGGGCACUCAAGCUCAUACUAGAAAAAGCUCUGGUGGUCAGCAGAAAGCACUCCCACUUCAAAAGGGCCCAUUAGGCCCAAAGGGGGUUAGGAGUGGUAGGGAUAGGUGCGUGGCAGGUCCCUGCUAGGAUUGCAGCUCUUGCGGUCGCACUAGUGUGGAAUUCUCGGGUGUCAAGG
B6: ENSMUSG00000028439.266|Fam219a|244:248 (ssRNA)
RNA: GGGAGUUCUACAGUCCGACGAUCGCUUCGAUAUCCGCAUGCUAUGCUGGUCUGGUCUGAGGGAGGAAAGCUGAGGCUGUAGCUCAGUGAGAUGGUGGCUCUCCCAUGGCUGAAGACAAGUGCAAGCAGAGAGAGCCUCAGGCUGCUGGGCCUCGGACCCACGAGCCUCCUCUCACUGAGCCAGUGCGGCCAGAGUGUCUCUCCUUCAGGCGCCCCACAUGCCAGCAUUUCCACCCUCUGGAUUCUCCUCACAUGUCACUCUCCAGGUGCCGGGGCCUAGAGUGGGCCACACAGAAGGAGGAGUCUCUUGCGGUCGCACUAGUGUGGAAUUCUCGGGUGUCAAGG
B7: ENSMUSG00000042529.487|Kcnj12 (ssRNA)
RNA: GGGAGUUCUACAGUCCGACGAUCGCUUCGAUAUCCGCAUGCUAGAUGUGCGUCUCACUGGCCUCUGCCUGCCUCUCCCGCCUGCGGAGCACUUACACUUCCUGGGGCCCCUGCAGCUGGACCAUGUACAGGGCUCCCUGGGGCUUGUCCUCAGGGGCAGAGAAGGACAUGGUGGCAGCAGCACUGAGAACAGGAGCAUGGCCUCUCUCAGACCCCAGGGCAGUCAUUCAGUCUUUUCCAUGGACACUCCCCACCGCUCCACAUACUGCCUCCGCCUCAUUCUUGGGCUCUUCCUGCCUUGCUGCUCUUGCGGUCGCACUAGUGUGGAAUUCUCGGGUGUCAAGG
B8: ENSMUSG00000004113.203|Cacna1b (ssRNA)
RNA: GGGAGUUCUACAGUCCGACGAUCGCUUCGAUAUCCGCAUGCUAGCAUCGUGGAUGAGGUACGGCCUCAGGAAGCAUCGGGUGGAUUGGGUGGGAGCUGCUCAGAGCAGCACGGGGGCUUGUGUCUUAGGGACAUUGACAGUGUCCAUCAGCAUGUCAGAGAAGCAGCUGUAGUGCCCGUGUUUCUCCCUGAGUCAUGGGUUCUGAAGAAGCCAGAGCGGCACAAUGCGUGCUUGCAUGAGGCACUUUCAGCCUUUUUAAAUCUGACUCUCAGGGAUGGGAUGCCUGCCAAGUAGGGUGUAAUCCUCUUGCGGUCGCACUAGUGUGGAAUUCUCGGGUGUCAAGG
B9: ENSMUSG00000058297.39|Spock2 (ssRNA)
RNA: GGGAGUUCUACAGUCCGACGAUCGCUUCGAUAUCCGCAUGCUAGGGGGAGGACUGGGGAGUGUGGCUUGUGUGUAUGUGUGAUAUGAGAUGUGUGUGUAUGAUGUGAGAUGUGAGUGUGUGAUGUGAGAUGUGUGUAUGUGAGAUGUGUGUGUGUGUGUGUGUGUGUGUGAUGUGAGUCACCCAAAGGUCCCUAUGUUAUUGAUUUUCAAAUGCACACUUUCACACACAAGGAUACACUAACAGACCAAAAUCAAUGAGAUGUCCCUGAUCCUGCCCCUCAGCCCAACACCUGGAAUCCCUGCCUCUUGCGGUCGCACUAGUGUGGAAUUCUCGGGUGUCAAGG
B10: ENSMUSG00000058297.38|Spock2|23:27;31:44;53:64;78:84;93:102;108:133 (ssRNA)
RNA: GGGAGUUCUACAGUCCGACGAUCGCUUCGAUAUCCGCAUGCUAUCCAGUGGGGGAGGACUGGGGACACACGCUACACACAUACACACAUAUGAGAACACACACAUACAUGUGAGAUGUGACACACACAUGUGAGAACACACAUACUGAGAACACACACACACACACACACACACACAUGUGAGUCACCCAAAGGUCCCUAUGUUAUUGAUUUUCAAAUGCACACUUUCACACACAAGGAUACACUAACAGACCAAAAUCAAUGAGAUGUCCCUGAUCCUGCCCCUCAGCCCAACACCUGGAAUCUCUUGCGGUCGCACUAGUGUGGAAUUCUCGGGUGUCAAGG
B11: ENSMUSG00000058297.38|Spock2 (ssRNA)
RNA: GGGAGUUCUACAGUCCGACGAUCGCUUCGAUAUCCGCAUGCUAUCCAGUGGGGGAGGACUGGGGAGUGUGGCUUGUGUGUAUGUGUGAUAUGAGAUGUGUGUGUAUGAUGUGAGAUGUGAGUGUGUGAUGUGAGAUGUGUGUAUGUGAGAUGUGUGUGUGUGUGUGUGUGUGUGUGAUGUGAGUCACCCAAAGGUCCCUAUGUUAUUGAUUUUCAAAUGCACACUUUCACACACAAGGAUACACUAACAGACCAAAAUCAAUGAGAUGUCCCUGAUCCUGCCCCUCAGCCCAACACCUGGAAUCUCUUGCGGUCGCACUAGUGUGGAAUUCUCGGGUGUCAAGG
B12: ENSMUSG00000058297.40|Spock2 (ssRNA)
RNA: GGGAGUUCUACAGUCCGACGAUCGCUUCGAUAUCCGCAUGCUAGGACUGGGGAGUGUGGCUUGUGUGUAUGUGUGAUAUGAGAUGUGUGUGUAUGAUGUGAGAUGUGAGUGUGUGAUGUGAGAUGUGUGUAUGUGAGAUGUGUGUGUGUGUGUGUGUGUGUGUGAUGUGAGUCACCCAAAGGUCCCUAUGUUAUUGAUUUUCAAAUGCACACUUUCACACACAAGGAUACACUAACAGACCAAAAUCAAUGAGAUGUCCCUGAUCCUGCCCCUCAGCCCAACACCUGGAAUCCCUGCCCUGCCCUCUUGCGGUCGCACUAGUGUGGAAUUCUCGGGUGUCAAGG
B13: ENSMUSG00000058297.37|Spock2 (ssRNA)
RNA: GGGAGUUCUACAGUCCGACGAUCGCUUCGAUAUCCGCAUGCUACCUGGCUCCAGUGGGGGAGGACUGGGGAGUGUGGCUUGUGUGUAUGUGUGAUAUGAGAUGUGUGUGUAUGAUGUGAGAUGUGAGUGUGUGAUGUGAGAUGUGUGUAUGUGAGAUGUGUGUGUGUGUGUGUGUGUGUGUGAUGUGAGUCACCCAAAGGUCCCUAUGUUAUUGAUUUUCAAAUGCACACUUUCACACACAAGGAUACACUAACAGACCAAAAUCAAUGAGAUGUCCCUGAUCCUGCCCCUCAGCCCAACACCCUCUUGCGGUCGCACUAGUGUGGAAUUCUCGGGUGUCAAGG
B14: ENSMUSG00000058297.41|Spock2 (ssRNA)
RNA: GGGAGUUCUACAGUCCGACGAUCGCUUCGAUAUCCGCAUGCUAGGGAGUGUGGCUUGUGUGUAUGUGUGAUAUGAGAUGUGUGUGUAUGAUGUGAGAUGUGAGUGUGUGAUGUGAGAUGUGUGUAUGUGAGAUGUGUGUGUGUGUGUGUGUGUGUGUGAUGUGAGUCACCCAAAGGUCCCUAUGUUAUUGAUUUUCAAAUGCACACUUUCACACACAAGGAUACACUAACAGACCAAAAUCAAUGAGAUGUCCCUGAUCCUGCCCCUCAGCCCAACACCUGGAAUCCCUGCCCUGCCUAAUCACUCUUGCGGUCGCACUAGUGUGGAAUUCUCGGGUGUCAAGG

The record followed here is publication PMC12864922, “TDP-43 directly inhibits mRNA accumulation in neurites through modulation of mRNA stability”.

The full ranking holds about 9,900 sequences; the median of “r (bound/input frequency ratio)” is about 0.7, and the highest 2% start at about 6.5. What follows is part of a selection rich in the highest values, with near analogues and random picks from the rest.

TDP-43, sequence (Q13148 whole entry): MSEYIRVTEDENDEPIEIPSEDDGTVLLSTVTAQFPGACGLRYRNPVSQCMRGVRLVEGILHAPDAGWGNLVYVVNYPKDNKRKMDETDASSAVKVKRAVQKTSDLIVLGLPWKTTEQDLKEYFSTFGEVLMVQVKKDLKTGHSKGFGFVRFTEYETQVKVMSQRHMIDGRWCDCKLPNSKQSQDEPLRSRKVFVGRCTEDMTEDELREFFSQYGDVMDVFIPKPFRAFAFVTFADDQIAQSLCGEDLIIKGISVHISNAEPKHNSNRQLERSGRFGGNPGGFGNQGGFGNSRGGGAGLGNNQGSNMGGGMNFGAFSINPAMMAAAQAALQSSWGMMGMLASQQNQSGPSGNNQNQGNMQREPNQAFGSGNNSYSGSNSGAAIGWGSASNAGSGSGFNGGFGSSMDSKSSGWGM

The target in this experiment is TDP-43 (Homo sapiens, UniProt Q13148 1-414). In words: RNA Bind-n-Seq with designed 260-mer pool; 25 mM Tris-HCl, 150 mM KCl, 3 mM MgCl2, BSA (printed 500 mg/mL), 20 units/mL SUPERase IN; pH not stated; 500 nM RNA pool, 1 h, 4 C; TDP-43 5, 50, 500 nM; high values mean tight binding. Conditions: protein: recombinant; tags: SBP (GST cleaved off with PreScission; pGEX-GST-SBP). Summed up:
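Binding (R) is the ratio of each oligo's mapped-read-normalized abundance in the bound fraction to its abundance in the input. To obtain it, SBP-tagged recombinant TDP-43 (5, 50 or 500 nM) on streptavidin beads was incubated with 500 nM of an in vitro-transcribed 260-nt 3′ UTR oligo pool for 1 h at 4 °C in 25 mM Tris-HCl, 150 mM KCl, 3 mM MgCl2, BSA and SUPERase IN. The RNA retained after washing was released with biotin, then reverse transcribed, amplified by PCR and sequenced.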
On to B1, for which the binding signal is 4.76 R (bound/input frequency ratio).

As to B2, the binding signal was 0.339 R (bound/input frequency ratio).

For B3, the binding signal is 0.125 R (bound/input frequency ratio).

For B4, the binding signal is 0.845 R (bound/input frequency ratio).

On to B5, for which the binding signal is 0.841 R (bound/input frequency ratio).

In the case of B6, the binding signal was 0.614 R (bound/input frequency ratio).

On to B7, for which the binding signal is 0.428 R (bound/input frequency ratio).

As to B8, the binding signal was 1.21 R (bound/input frequency ratio).

With B9, the binding signal was 5.98 R (bound/input frequency ratio).

Take B10: the binding signal is 2.11 R (bound/input frequency ratio).

For B11, the binding signal is 6.55 R (bound/input frequency ratio).

For the molecule B12, the binding signal was 8.17 R (bound/input frequency ratio).

For the molecule B13, the binding signal was 6.03 R (bound/input frequency ratio).

For the molecule B14, the binding signal is 5.21 R (bound/input frequency ratio).
